From PubChem BioAssay (Tox21) come the findings set out here.

SMILES strings stand for the structures. Values without a mark were called inactive. Records with an inconclusive call do not appear. Activity calls are given as the source filed them. Unless noted, calls come from the whole dose curve; as a rule, active = well fitted curve in the direction sought with a large enough effect in the repeat runs; inconclusive = weak or mixed curves; inactive = no such curve, though single readings can be large; an effect the other way counts as inactive or inconclusive.

Test [1] can be described thus: qHTS assay to identify small molecule agonists of the hypoxia (HIF-1) signaling pathway - cell viability counter screen (AID 1224844; calls by dose curve; note: nearly all actives have a fitted effect of over 50% in size; note: potency is the fitted concentration of half-maximal effect). The essentials:
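CellTiter-Glo luminescence read-out, 30 min RT, taken in the same wells as the beta-lactamase HRE reporter assay; HRE-bla ME-180 cells, 0.5% dialyzed FBS, 17 hr compound treatment at 37C, 5% CO2.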
In general terms: In qHTS, concentration-response curves come from the screen itself.

A short description of test [2]: qHTS assay to identify small molecule agonists of H2AX (AID 1224845; active = well fitted activation curve with a large enough effect in the signal ratio in the repeat runs, not every such curve was filed as active; the % refers to the signal ratio). The essentials: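 Wild-type CHO-K1 cells, plated overnight, exposed 3hr at 37C to 15 concentrations (0.76% DMSO final). Lysed, then HTRF anti-pH2AX (S139) cryptate and anti-H2AX-d2 antibodies, 24 hr room temperature; 665/620 nm emission read.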
The nature of test [3]: qHTS assay to identify small molecule agonists of the hypoxia (HIF-1) signaling pathway (AID 1224846; active = well fitted activation curve with a large enough effect in the signal ratio in the repeat runs, not every such curve was filed as active; the % refers to the signal ratio). The procedure, abridged: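 Beta-lactamase FRET read-out (CCF4-AM substrate) from ME-180 cells carrying an HRE-driven bla reporter, after 17 hrs compound exposure at 37C/5% CO2. Cells were seeded at 2,000 per well in 0.5% dialyzed FBS medium and preincubated 5 hrs.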
A short description of test [4]: qHTS assay to identify small molecule agonists of H2AX - cell viability counter screen (AID 1224847; calls by dose curve; note: top concentration of the series differs between compounds; nearly all actives have a fitted effect of over 30% in size). The essentials:
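Counter-screen for viability: CellTiter-Glo ATP luminescence read after 3 h compound treatment (15-point titration, 0.76% DMSO final) of CHO-K1 cells at 37C, with 30 min room-temperature reagent incubation.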

Test [5] in a line: qHTS RealTime-Glo MT Cell Viability Assay in HepG2 cells - 24 hour (AID 1224867). Note: nearly all actives have a fitted effect of over 50% in size. The essentials: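 Real-time, nonlytic viability: 600 HepG2 cells/well mixed with NanoLuc enzyme plus prosubstrate; 5 h settle, compound (DMSO) added by pintool; luminescence monitored over 40 h at 37 C.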
A short description of test [6]: qHTS RealTime-Glo MT Cell Viability Assay in HEK293 cells - 32 hour (AID 1224868). For activity change, negative = cytotoxic: top concentration of the series differs between compounds. Note: nearly all actives have a fitted effect of over 50% in size. Note: potency is the fitted concentration of half-maximal effect. The essentials:
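Cells + reagent dispensed (600 cells/well, HEK293) → 5 h at 37 C/5% CO2 → 23 nL compound in DMSO pinned → 40 h at 37 C → luminescence read at 0, 8, 16, 24, 32, 40 h.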

Test [7] can be described thus: A CellTox Green Cytotoxicity Assay to monitor cytotoxicity in HEK293 cells - 0 hour (AID 1224869). Note: nearly all actives have a fitted effect of over 50% in size. The procedure, abridged: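 Read-out: fluorescence of a cell-impermeant cyanine dye staining DNA of dead cells, proportional to cytotoxicity. HEK293, 600 cells/well with reagent, compound (23 nL DMSO) added after 5 h; reads at 0, 8, 16, 24, 32, 40 h.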
The nature of test [8]: qHTS RealTime-Glo MT Cell Viability Assay in HepG2 cells - 40 hour (AID 1224870). Note: nearly all actives have a fitted effect of over 50% in size. The essentials:
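HepG2 cells (600/well) mixed with RealTime-Glo MT reagent, settled 5 h at 37 C/5% CO2 before compound addition. Nonlytic NanoLuc luminescence from viable-cell prosubstrate reduction read repeatedly during 40 h treatment at 37 C.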

Test [9] can be described thus: qHTS assay to identify small molecule antagonists of the estrogen related receptor (ERR) signaling pathway from Tox21 library (AID 1224848). Note: nearly all actives have a fitted effect of over 50% in size. The procedure, abridged: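 Quantitative high-throughput format: ERR reporter cells (2,000/well) pre-incubated 6 h, treated 18 h at 37 C with compounds in DMSO alongside positive and negative controls, then read by ONE-Glo luminescence.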

Test [10] can be described thus: qHTS assay to identify small molecule agonists of the estrogen related receptor (ERR) signaling pathway from Tox21 library (AID 1224849; calls by dose curve; note: nearly all actives have a fitted effect of over 15% in size). Particulars: ERR reporter cell line, ONE-Glo luciferase, 18 h; at 92.4 µM (top of the series) unless noted. The procedure, abridged:
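Luminescence readout (ONE-Glo, 30 min RT) after 18 h compound exposure at 37 C of NTP-supplied ERR reporter cells; cells were plated 6 h before compound addition by pin tool.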
% is set by controls: 0 for no effect and ±100 for the full control effect.

For `CCO[Si](CCCCl)(OCC)OCC`, the Potency entry in test [1], in test [2], in [3], in [4], in test [5] and in test [6] was “inactive” each time. The Potency result in [7] and in [8] was “inactive” each time.

For the compound `C=CC1CC2C=CC1C2` (stereo not drawn), the Potency result in test [1], in [2], in [3], in test [5], in [6] and in [7] was “inactive” in each case. Moreover, the Potency result in test [8] is “inactive”.

Regarding `CC(C)=CCC/C(C)=C/CC/C(C)=C/CO`, the Potency result in test [1], in test [2], in [3], in [5], in test [7] and in test [8] was “inactive” each time.

In the case of `CCOC(=O)COC(=O)c1cc(Oc2ccc(C(F)(F)F)cc2Cl)ccc1[N+](=O)[O-]`, the Potency result in test [1], in test [2], in test [3], in test [5], in test [7] and in test [8] was “inactive” each time.

With `CC1=CCCC(C)(C)C12CCC(C)O2` (stereo not drawn), the Potency result in [1], in [2], in test [3], in [5], in [6] and in test [7] was “inactive” each time. The Potency entry in test [8] was “inactive”.

For `O=C(O)CC(=O)C(=O)O`, the Potency result in [1], in test [2], in test [3], in test [5], in [6] and in test [7] was “inactive” throughout. Besides, the Potency entry in test [8] was “inactive”.

As to `COc1ccc(C(=O)N2CCN(CC(=O)N3CCOCC3)CC2)cc1`, the Potency result in test [1], in [2], in test [3], in [9], in [5] and in test [6] was “inactive” throughout. Also, the Potency entry in test [7] and in [8] was “inactive” throughout. Besides, in test [10], the activity change, positive = activation is 4.84% [at 42.5 µM].

Turning to `CNC(=O)CN(CCN(CCN(CC(=O)[O-])CC(=O)NC)CC(=O)[O-])CC(=O)[O-].O.[Gd+3]`, the Potency result in [1], in test [2], in [3], in test [5], in test [6] and in test [7] was “inactive” throughout. Also, in test [8], the Potency entry is “inactive”.

For the compound `Cc1cccc(C)c1NC(=O)CN(CC(=O)O)CC(=O)O`, the Potency result in test [1], in test [2], in test [3], in test [5], in test [6] and in test [7] was “inactive” throughout. In addition, the Potency result in [8] was “inactive”.

In the case of `NS(=O)(=O)c1ccc(N2CCCCS2(=O)=O)cc1`, the Potency entry in test [1], in test [2], in test [4], in test [5], in test [6] and in [7] was “inactive” each time. Moreover, the Potency entry in test [8] was “inactive”. In addition, the activity change, positive = activation in test [10] was 5.22% [at 42.5 µM].

Consider `CC(C)(C)Cl`, for which the Potency result in test [1], in [2], in test [3], in [5], in [6] and in [7] was “inactive” each time. Besides, the Potency result in test [8] is “inactive”.

`NC(N)=NCCC[C@H](N)C(=O)O`: the activity change, negative = cytotoxicity is -0.141% [at 6.97 µM] in test [1], 0.155% [at 14 µM] in test [4] and 3.74% [at 6.97 µM] in test [5]. Besides, the activation (H2AX phosphorylation) in test [2] was -0.995% [at 14 µM]. Also, in test [9], the activity, negative = inhibition is 11% [at 8.39 µM]. Also, in [10], the activity change, positive = activation is 5.81% [at 8.39 µM]. For the same compound, the activity change, negative = cytotoxic was 5.15% [at 6.97 µM] in test [6] and 2.25% [at 6.97 µM] in test [8]. The cytotoxicity in test [7] was -14.4% [at 6.97 µM].

Regarding `CCCCc1nc2cccnc2n1Cc1ccc(-c2ccccc2-c2nnn[nH]2)cc1`, the Potency entry in [1], in test [2], in test [3], in [4], in test [5] and in test [7] was “inactive” in each case. In addition, the Potency entry in test [8] was “inactive”.

As for `CCCn1cnc2c1c(=O)n(CCCCC(C)=O)c(=O)n2C`, the Potency entry in [1], in test [2], in test [4], in [9], in test [5] and in [6] was “inactive” each time. Also, the Potency entry in [7] and in [8] was “inactive” in each case. The activity change, positive = activation in [10] is 0.154% [at 42.5 µM].

As for `CCCCCCOC(=O)NC(=N)c1ccc(NCc2nc3cc(C(=O)N(CCC(=O)OCC)c4ccccn4)ccc3n2C)cc1`, the Potency in [1] was 23.9 µM (active); in [6], 10.7 µM (active). Besides, the Potency result in test [2], in test [3], in test [7] and in test [8] was “inactive” throughout. Moreover, the activity change, positive = activation in test [10] is -64.4% [at 42.5 µM].

Take `CC[N+](C)(CC)CCOC(=O)C(O)(c1ccccc1)C1CCCCC1` (stereo not drawn): the Potency result in test [1], in test [2], in test [4], in [9], in test [5] and in test [6] was “inactive” throughout. Further, the Potency result in test [7] and in [8] was “inactive” in each case. Besides, the activity change, positive = activation in test [10] is -2.02% [at 42.5 µM].

Turning to `c1ccc(C(O[C@H]2CCCN(CCc3ccc4c(c3)OCO4)C2)c2ccccc2)cc1`, the Potency result in [1], in [2], in test [3], in test [5], in test [7] and in test [8] was “inactive” throughout.

Consider `O=C(O)c1ccc(S(=O)(=O)O)cc1C(=O)O`, for which the Potency entry in test [1], in test [2], in test [4], in test [9], in [5] and in test [7] was “inactive” in each case. In addition, in test [8], the Potency result was “inactive”. Further, the activity change, positive = activation in test [10] was -2.89%.

With `CCn1cc(C(=O)O)c(=O)c2cnc(N3CCNCC3)nc21`, the Potency result in test [1], in test [2], in test [4], in [5], in test [6] and in [7] was “inactive” in each case. Further, in test [8], the Potency result was “inactive”. For the same compound, the activity change, positive = activation in [10] is 2.22% [at 42.5 µM].

Turning to `CC(C)O.CC(C)O.CCOC(=O)/C=C(\C)O.CCOC(=O)/C=C(\C)O.[Ti]`, the Potency entry in test [1], in test [2], in test [3], in test [5], in [6] and in [7] was “inactive” in each case. In addition, the Potency entry in test [8] is “inactive”.

As to `O=C1OC(=O)C2C3C=CC(C3)C12` (stereo not drawn), the Potency entry in test [1], in [2], in [3], in [5], in test [6] and in test [7] was “inactive” each time. Moreover, the Potency result in [8] is “inactive”.

`CCOCC(O)COc1ccc(NC(=O)CC[S+](C)C)cc1` (stereo not drawn): the Potency entry in test [1], in test [2], in [3], in test [5], in test [6] and in test [7] was “inactive” each time. Also, in test [8], the Potency result was “inactive”.

As to `CC(=O)[O][Al]`, the Potency entry in test [1], in [2], in test [3], in test [9], in test [5] and in test [6] was “inactive” each time. The Potency entry in [7] and in test [8] was “inactive” each time. The activity change, positive = activation in [10] was 0.0434%.

Consider `C[C@@H]1C[C@H]2O[C@@]3(O[C@@H]2C(C)(C)O)[C@H](O)[C@@]2(C)[C@@H]4CC[C@H]5C(C)(C)[C@@H](O[C@@H]6OC[C@@H](O)[C@H](O)[C@H]6O)CC[C@@]56C[C@@]46CC[C@]2(C)[C@@H]13`, for which the Potency result in [1], in test [2], in [4], in test [9], in test [5] and in test [6] was “inactive” each time. The Potency result in test [7] and in test [8] was “inactive” each time. In test [10], the activity change, positive = activation is -12.2% [at 42.5 µM].

Regarding `CCN(CC)CCNC(=O)c1cc(Br)c(N)cc1OC`, the Potency result in [1], in [2], in test [4], in test [9], in [5] and in test [6] was “inactive” each time. Also, the Potency entry in test [7] and in [8] was “inactive” in each case. In [10], the activity change, positive = activation was 3.9% [at 42.5 µM].

With `C#Cc1cccc(Nc2ncnc3cc(OCCOC)c(OCCOC)cc23)c1`, the Potency result in test [1], in test [2], in test [3], in [5], in test [6] and in [7] was “inactive” each time. In addition, in test [8], the Potency entry was “inactive”. For the same compound, in test [10], the activity change, positive = activation is -38.1% [at 42.5 µM].
